Test results: PubChem BioAssay
Calls of active or inactive are those of the source. Unless noted, the rule behind the calls is not given here.

Test: inhibitors of Cryptococcus chitosan production, flow cytometry, Cibacron Brilliant Red staining (AID 1347148);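 note: compound exposure lasted three days at 37 degrees C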
Details: Cryptococcus neoformans chitosan, stronger effect = lower value; at 10 µM unless noted

Row | SMILES | fold fluorescence
1 | CC1(C)[C@@H](O)C[C@H]2[C@](C)(O)[C@@H]3CCC4[C@@H](O)[C@@]3(C[C@@H](O)[C@@]21O)C[C@@]4(C)O | 2.34 [at 135 µM] (active)
2 | COC1=CC(=O)O[C@H](/C=C/c2ccccc2)C1 | 3.69 [at 217.1 µM] (inactive)
3 | CC(C)[C@@H]1NC(=O)[C@H](C(C)C)OC(=O)[C@@H](C(C)C)NC(=O)[C@@H](C)OC(=O)[C@@H](C(C)C)NC(=O)[C@H](C(C)C)OC(=O)[C@@H](C(C)C)NC(=O)[C@@H](C)OC(=O)[C@H](C(C)C)NC(=O)[C@H](C(C)C)OC(=O)[C@H](C(C)C)NC(=O)[C@H](C)OC1=O | 7.5 [at 45 µM] (inactive)
4 | COC(=O)[C@]1(O)C[C@@H]2O[C@@]1(C)n1c3ccccc3c3c4c(c5c6ccccc6n2c5c31)C(=O)NC4 | 6.41 [at 10.7 µM] (inactive)
5 | Cc1c(C(=O)c2cccc3ccccc23)c2cccc3c2n1[C@@H](CN1CCOCC1)CO3 | 4.51 (inactive)
6 | CN1C(=O)[C@@]23CC4=CC=C[C@@H](O)[C@@H]4N2C(=O)[C@]1(CO)SS3 | 7.1 [at 153.2 µM] (inactive)
7 | CCNC(=O)[C@@H]1O[C@H](n2cnc3c(N)ncnc32)C(O)[C@@H]1O (some centres undefined) | 4.97 [at 162.2 µM] (inactive)
8 | C=C1C(=O)O[C@H]2C[C@H](C)[C@H]3C=CC(=O)[C@]3(C)[C@H](O)[C@@H]12 | 9.09 [at 190.6 µM] (inactive)
9 | CC(C)NC[C@H](O)c1ccc(N)c(C#N)c1 | 4.74 [at 228 µM] (inactive)
10 | CNc1ccc2oc(C[C@H]3OC4(CC[C@H]3C)O[C@@H](C(C)C(=O)c3ccc[nH]3)[C@@H](C)C[C@@H]4C)nc2c1C(=O)O (some centres undefined) | 5.79 [at 95.5 µM] (inactive)
11 | CCCCCc1cc(O)c2c(c1)OC(C)(C)[C@H]1CCC(C(=O)O)=CC21 (some centres undefined) | 7.25 (inactive)
12 | COc1ccc(C(=O)OC2CCC3(C)C4CCC5C6(O)CC(O)C7(O)C(CN8CC(C)CCC8C7(C)O)C6(O)CC53OC24O)cc1OC (centres undefined) | 11.6 [at 74.2 µM] (inactive)
13 | O[C@@H]1[C@@H]2[C@@H](O)CCCN2C[C@@H]1O | 5.36 [at 288.7 µM] (inactive)
14 | OC[C@@H]1O[C@H](n2cnc3cc(Cl)c(Cl)cc32)C(O)[C@@H]1O (some centres undefined) | 3.08 [at 156.7 µM] (inactive)
15 | CC(=O)NC1C(OC2OC(CC(O)C3OC(n4ccc(=O)[nH]c4=O)C(O)C3O)C(O)C(O)C2NC(=O)/C=C\CC(C)C)OC(CO)C(O)C1O (centres undefined) | 7.24 [at 69.6 µM] (inactive)
16 | CCCCCCCCCCCCCCCC(=O)OC[C@@H](COP(=O)([O-])OCC[N+](C)(C)C)OC(C)=O | 4.75 (inactive)
17 | CC(CCC(=O)O)CC(C)CC(C)C(=O)/C=C(\O)C(C)CC(C)C/C=C/C(C)C(O)C(C)C(O)CC1CCC(C)(C2CCC(C)(C(C)O)O2)O1 (centres undefined) | 5.45 [at 70.5 µM] (inactive)

Test: phospholipid biosynthesis inhibitors in animal cells, primary screen, cell-based, LOPAC library, screen 4 (AID 1347384)
Details: phospholipid biosynthesis inhibition screen, at 10 µM

Row | SMILES | outcome
18 | N#CCCN | inactive
19 | [Cl][Pt].[NH2-].[NH2-].c1ccncc1 | inactive
20 | C[C@H]1C2Cc3ccc(O)cc3[C@@]1(C)CCN2CC1CC1 | inactive

Test: survival rescue of mitochondrial mutant cells in low glucose, primary screen, MELAS cybrids, Rieske KO mouse fibroblasts, CellTiter-Glo (AID 1508586;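 active = mean z-score across replicates of 1.96 or higher in either the MELAS or the Rieske mutant cell line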;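 note: z relative to plate mean and SD of compound and empty wells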)
Details: MELAS cybrid survival, CellTiter-Glo 48 h, stronger effect = higher value

Row | SMILES | z-score
21 | CC[C@H](C)[C@H]1O[C@]2(C=C[C@@H]1C)C[C@@H]1C[C@@H](C/C=C(\C)C(O[C@H]3C[C@H](OC)C(O[C@H]4C[C@H](OC)[C@@H](O)[C@H](C)O4)[C@H](C)O3)[C@@H](C)/C=C/C=C3\CO[C@@H]4[C@H](O)C(C)=C[C@@H](C(=O)O1)[C@]34O)O2 (some centres undefined) | -1.19 (inactive)
22 | CN1CCN(C(=O)OC2c3nccnc3C(=O)N2c2ccc(Cl)cn2)CC1 (centres undefined) | -0.0147 (inactive)
23 | C=CC[C@]1(O)CC[C@H]2[C@@H]3CCC4=CC(=O)CCC4=C3C=C[C@@]21C | 0.712 (inactive)
24 | COCCCOc1ccnc(CS(=O)c2nc3ccccc3[nH]2)c1C (centres undefined) | 1.01 (inactive)
25 | CC(=O)O[C@H]1C[C@H](O[C@H]2[C@@H](O)C[C@H](O[C@H]3[C@@H](O)C[C@H](O[C@H]4CC[C@@]5(C)[C@H](CC[C@@H]6[C@@H]5C[C@@H](O)[C@]5(C)[C@@H](C7=CC(=O)OC7)CC[C@]65O)C4)O[C@@H]3C)O[C@@H]2C)O[C@H](C)[C@H]1O[C@@H]1O[C@H](CO)[C@@H](O)[C@H](O)[C@H]1O | 2.15 (active)
26 | CCN(CC)C(C)C(=O)c1ccccc1 (centres undefined) | 0.648 (inactive)
27 | C=CCC1(CC(C)C)C(=O)NC(=O)NC1=O | 0.0849 (inactive)

Same assay, conditions: Rieske KO mouse fibroblast survival, CellTiter-Glo 72 h

Row | SMILES | z-score
28 | CC[C@H](C)[C@H]1O[C@]2(C=C[C@@H]1C)C[C@@H]1C[C@@H](C/C=C(\C)C(O[C@H]3C[C@H](OC)C(O[C@H]4C[C@H](OC)[C@@H](O)[C@H](C)O4)[C@H](C)O3)[C@@H](C)/C=C/C=C3\CO[C@@H]4[C@H](O)C(C)=C[C@@H](C(=O)O1)[C@]34O)O2 (some centres undefined) | 1.52
29 | CN1CCN(C(=O)OC2c3nccnc3C(=O)N2c2ccc(Cl)cn2)CC1 (centres undefined) | 0.36
30 | C=CC[C@]1(O)CC[C@H]2[C@@H]3CCC4=CC(=O)CCC4=C3C=C[C@@]21C | 0.629
31 | COCCCOc1ccnc(CS(=O)c2nc3ccccc3[nH]2)c1C (centres undefined) | 0.105
32 | CC(=O)O[C@H]1C[C@H](O[C@H]2[C@@H](O)C[C@H](O[C@H]3[C@@H](O)C[C@H](O[C@H]4CC[C@@]5(C)[C@H](CC[C@@H]6[C@@H]5C[C@@H](O)[C@]5(C)[C@@H](C7=CC(=O)OC7)CC[C@]65O)C4)O[C@@H]3C)O[C@@H]2C)O[C@H](C)[C@H]1O[C@@H]1O[C@H](CO)[C@@H](O)[C@H](O)[C@H]1O | 0.322
33 | CCN(CC)C(C)C(=O)c1ccccc1 (centres undefined) | -0.333
34 | C=CCC1(CC(C)C)C(=O)NC(=O)NC1=O | 0.0147
